# Screens (PubChem BioAssay)
# This is a sample that favours compounds with a hit; in the whole collection about 1.1% have one here.
# Insulin prom up: MIN6 insulin promoter up-regulation. MIN6 insulin promoter-GFP reporter, high-content imaging; hits give high values. actives 0.3% (n = 190,000). z-score at 5 µM;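 active means z-score above 3 at 5 µM with at least 500 cells counted in the well; inconclusive means wells under 500 cells, flagged as cytotoxic or low count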
# Insulin prom inh: TRM-6 insulin promoter activity inhibition | TRM-6 cells (human fetal islet line), insulin promoter-eGFP reporter, imaging; reporter expression induced with tamoxifen | inhibition, % at 2 µM | actives 0.9% (n = 130,000);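 active means inhibition above the mean plus 3 SD, with well images judged a real hit on visual review, cut at about 60% in these data, passing the limit was not always enough; inconclusive means inhibition over the cutoff but images rejected on review; inactive means inhibition not above the cutoff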
# Efa HMGR inh: E. faecalis class II HMG-CoA reductase inhibition; purified E. faecalis HMGR, NADPH absorbance 340 nm kinetic; inhibition, % at 10 µM; actives 0.41% (n = 190,000);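 active means inhibition above a set limit, the median over all tested compounds plus 3 SD, cut at about 9.5% in these data; inconclusive means no clear call, values can overlap the other calls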;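 further: enzyme runs in reverse so mevalonate oxidation gives rising NADPH absorbance; 0% = complete reaction with DMSO and 100% = background rate lacking mevalonate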
# HSV augment: HSV replication enhancement. HSV replication augmentation in cells, fold increase. maximum fold increase. actives 0.005% (n = 220,000). AID 1956; in the data active means maximum fold increase above about 1.5; inconclusive means no clear call, values can overlap the other calls; tested in PC3 cells
# Starred values were filed as active, the others as inactive; i = inactive; u = inconclusive; x = not tested or not shown.
SMILES,Insulin prom up,Insulin prom inh,Efa HMGR inh,HSV augment
CCn1c(-c2nn(C)c(C)c2Cl)n[nH]c1=S,x,u,11*,i
Cn1c(C(=O)N2CCN(Cc3ccc4c(c3)OCO4)CC2)cc2sccc21,x,27,0,i
Cc1cc(C)nc(N2N=C(C(C)(C)C)CC2=O)n1,-0.27,-52,-8,i
CCCn1nnc(NC(=O)c2ccc(Br)cc2)n1,1.5,79*,-1,i
COc1ccc(NC(=O)Cn2cccc2)cc1Cl,-0.92,x,11*,i
Cc1ccccc1-c1nnc(-c2cccs2)o1,-0.23,58,-3,i
CCCn1c(SCC(=O)NNC(=O)c2ccccc2)nnc1-c1cccnc1,2.2,x,x,i
O=C(NCc1ccccc1Cl)C(=O)NCC(c1ccco1)N1CCOCC1 (centres undefined),-0.11,78*,-1,i
CC(=O)c1c(COC(=O)c2ccncc2)nc2ccccc2[n+]1[O-],4.2*,x,-7,i
CC(C)c1cc(C(N)=O)c(NC(=O)C2CCC2)s1,x,81*,-2,i
CC1CN(c2cc(-c3ccccc3)c3ccccc3n2)CC(C)O1 (centres undefined),0.05,-64,-2,i
O=C(/C=C\c1ccc2c(c1)OCO2)CC1(O)C(=O)Nc2ccccc21 (centres undefined),0.09,x,x,i
Cc1cc(C)nc(N2CCC(C(=O)NCCc3ccc(F)cc3)CC2)n1,0.04,25,-4,x
O=C(Nc1ccc2c(c1)OCCO2)N1CCOCC1,1.2,78*,1,i
O=C(O)c1cn(-c2ccccc2)c(=O)c2ccccc12,x,70*,-2,i
Clc1ccc2nc(N3CCCCC3)sc2c1,-0.22,x,1,i
COc1ccc(OC)c(C2C3CN(C(C)C)CC=C3C(C#N)=C(N)C2(C#N)C#N)c1 (centres undefined),17*,-479,0,u
CCOc1ccc(N2CC(C(=O)Nc3cccc(S(=O)(=O)NC4=NCCC4)c3)CC2=O)cc1 (centres undefined),0.24,x,x,i
c1ccc(OCCSc2nc3ccccc3[nH]2)cc1,-0.13,-53,13*,i
Cn1c(SCC(=O)NNC(=O)Cc2ccccc2)nnc1-c1ccccc1,-0.04,-9,0,i
CC(NC(=O)OC(C)(C)C)C(=O)NC(CCC(=O)OCc1ccccc1)C(N)=O (centres undefined),x,-25,-2,i
CCCc1nc2ccccc2c2nc(N)nn12,-0.53,87*,-4,i
CCOc1nc(NC(=O)NS(=O)(=O)Oc2cccc(Cl)c2)nc(-c2ccccc2)n1,-0.28,78*,4,i
COc1ccc(CN(C)C2CCCCC2)cc1,-0.52,-30,2,i
CCC(Sc1nc2c(cnn2-c2ccc(Cl)cc2)c(=O)[nH]1)C(=O)OC (centres undefined),1.7,80*,-5,i
SMILES,Insulin prom up,Insulin prom inh,Efa HMGR inh,HSV augment
Cn1c(=O)c2[nH]c(COc3ccc(C(C)(C)C)cc3)nc2n(C)c1=O,-0.38,x,x,i
Cn1cc(/C=C2\SC(=S)N(NC(=O)c3ccccc3)C2=O)c2ccccc21,x,-12,-1,x
Cc1cc(N2CCOCC2)nc2ccc(NC(=S)N3CCCCC3C)cc12 (centres undefined),x,73*,2,i
N=C1C(c2ccccc2)=C(O)CN1c1ccccc1,0.5,x,-4,i
c1cncc(CSc2nnc3ccc(-c4ccco4)nn23)c1,0.55,x,-2,i
CCc1nnc(NC(=O)c2cc(S(=O)(=O)N3CCOCC3)ccc2N2CCCCC2)s1,0.52,28,-5,i
CCOCC(=O)OCC(=O)Nc1cc(OC)c([N+](=O)[O-])cc1C,0.37,-64,21*,i
CC1=C(C(=O)OC(C)C)C(c2ccc(C)o2)NC(=O)N1 (centres undefined),x,31,11*,i
c1ccc(-c2csc(-n3cnnn3)n2)cc1,3.1*,-29,-2,i
COc1cc(/C=N/n2c(SC)nnc(C(C)(C)C)c2=O)ccc1O,0.94,77*,-4,i
COc1cc2c(cc1OC)-c1cc(OCc3ccccc3Cl)nc(=O)n1CC2,0.22,66*,-9,i
COc1cc(OC)c(N(C)S(=O)(=O)c2cccc(C(=O)NC3=NCCS3)c2)cc1Cl,-0.54,x,x,i
COc1ccccc1CNC(=O)CN1C(=O)CSc2ccc(S(=O)(=O)N3CCCC3)cc21,-1.4,x,3,i
CCCCNC(=O)COC(=O)c1ccc(C)c(NC(=O)c2ccco2)c1,-0.97,67,-7,i
Nn1c(N2CCCCC2)nc2ccccc21,x,61,-3,i
CCCCOC(=O)Nc1ccc(C(=O)OC)cc1,0.57,x,-9,i
C/C(=N/N1CCN(c2ccccn2)CC1)c1cccc([N+](=O)[O-])c1,0.04,-14,-3,i
CC(=O)c1c(C)nc2cc(Cl)ccc2c1N,0.68,96*,2,x
O=C(CCCOc1ccc(Cl)cc1Cl)N/N=C/c1ccco1,0.1,79*,-5,i
Cc1ccc(CNC(=O)c2ccc(-n3cccc3)cc2)cc1,0.1,100*,8,x
Fc1c(F)c(F)c(CSc2nc3ccccc3[nH]2)c(F)c1F,-0.41,74,-7,i
COc1ccc(-n2c(Cc3cccn3C)nnc2SCC(=O)NC2CCCC2)cc1,x,100*,3,i
N=c1c2c(-c3ccccc3)c(-c3ccccc3)n(Cc3ccco3)c2ncn1CCCn1ccnc1,u,-85,-2,x
CC(=O)Nc1c(C)ccc(S(N)(=O)=O)c1C,0.58,x,4,i
O=C1c2ccccc2C(=O)C1c1ccc2ccccc2n1,-1.1,-25,15*,i
SMILES,Insulin prom up,Insulin prom inh,Efa HMGR inh,HSV augment
Fc1cccc(NC(=S)NCc2ccccc2Cl)c1,-0.15,x,x,i
C/C(=N\S(=O)(=O)c1ccc(C)cc1)N1CCN(S(=O)(=O)c2ccccc2)C1,3.5*,x,-4,x
CCCn1c(SCC(=O)Nc2nc(C)cs2)nnc1-c1cccnc1,x,75*,3,i
Cc1ccc(S(=O)(=O)N2CCC(=O)N(C(COC(=O)Nc3ccccc3)Cc3ccccc3)CC2)cc1 (centres undefined),-0.57,-65,-9,i
CCOC(=O)c1ccc(N(C(=O)c2cnccn2)C(C(=O)NC2CCCCC2)c2cn(C)nc2C)cc1 (centres undefined),x,17,15*,i
C=CCC1Cc2c(cccc2[N+](=O)[O-])C(CC=C)N1 (centres undefined),1.1,x,-1,i
CCN(CC)C(=O)c1cnn(-c2ccccc2)c1NC(=O)c1ccco1,1.8,-3,2,i
Cc1cc(Br)c2c(c1)/C(=C/C(=O)c1cccs1)C(=O)N2,-0.02,x,-2,i
Cc1cc(C(=O)OCC(=O)N2CCCC2)c2ccccc2n1,-0.65,34,-6,i
CC(Sc1ccccc1)C(=O)NN=C1CCCCCC1 (centres undefined),8.1*,53,-9,i
CCOC(=O)c1c(C)[nH]c(C)c1C(=O)CSc1ncccn1,-0.19,3,-9,i
CCCOc1ccc(C2/C(=C(\O)c3c(C)[nH]c(C(=O)OC)c3C)C(=O)C(=O)N2CCN(C)C)cc1 (centres undefined),x,85*,0,i
CCN1C(=O)/C(=C\C=C\c2ccccc2[N+](=O)[O-])SC1=S,0.38,22,18*,i
